Screening results from PubChem.
Mito fusion yeast: mitochondrial division inhibition or fusion activation. Potency, µM (series often up to 46.1 µM), for the others: at the highest dose growth rescue (activation), hits mostly activators. actives 0.23% (n = 320,000). S. cerevisiae fusion-defective mutant growth rescue, CellTiterGlo 48 h; also: % of control where 0% means no effect; nearly all actives have a fitted effect of over 45% in size
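Yeast fusion mutant, YPEG (non-fermentable carbon), compound, 48 h at 37C non-permissive; CellTiterGlo added, 10 min RT, luminescence read. Rescued growth = division inhibition.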
BRCA1 expr up: increases BRCA1 expression; MCF7-BRCA1-FFLuc reporter, luminescence, 48 h; response scale: scaled: vehicle 0%, 10 µM genistein 100%; Potency, µM (doses to about 46.1 µM), without a hit: top-dose activation, most hits filed as activators; actives 1.1% (n = 380,000); also: nearly all actives have a fitted effect of over 80% in size
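MCF7-BRCA1-FFLuc cells, 2000/well in phenol-red-free MEM, attached 2 h then treated 48 h at 37 C. Luciferase luminescence read 15 min after reagent; normalized to genistein maximum activation (10microM) and DMSO, concentration-response fitted.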
GLP1R inv ag: acts as inverse agonist at human GLP-1 receptor. Potency, µM (doses to about 38.3 µM), without a hit: at the highest dose activity change, negative = inhibition, most hits filed as inhibitors. actives 1.6% (n = 410,000). HEK293 GLP-1R CRE-luciferase, luminescence, 24 h; GLP-1R form is constitutively active. AID 624417. P43220; also: % is scaled to controls: 0 for no effect and ±100 for the full control effect; nearly all actives have a fitted effect of over 55% in size
Target sequence (P43220 whole entry, looked up): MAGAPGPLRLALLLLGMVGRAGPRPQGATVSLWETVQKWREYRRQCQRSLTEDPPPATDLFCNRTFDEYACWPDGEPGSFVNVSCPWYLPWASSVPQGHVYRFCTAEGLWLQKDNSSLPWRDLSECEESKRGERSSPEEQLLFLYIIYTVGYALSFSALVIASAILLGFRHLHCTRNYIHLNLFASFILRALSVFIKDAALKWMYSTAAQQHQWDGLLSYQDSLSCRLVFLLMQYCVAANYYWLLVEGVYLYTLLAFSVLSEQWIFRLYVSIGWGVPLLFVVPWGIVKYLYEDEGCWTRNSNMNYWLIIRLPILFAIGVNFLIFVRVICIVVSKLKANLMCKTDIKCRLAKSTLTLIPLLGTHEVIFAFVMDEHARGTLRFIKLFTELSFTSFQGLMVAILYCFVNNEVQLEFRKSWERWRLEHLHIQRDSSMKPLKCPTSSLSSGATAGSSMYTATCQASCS
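Readout was luciferase luminescence, measured 12 min after detection reagent at room temperature. Beforehand, GLP-1R reporter HEK293 cells had sat 12 h, then received compounds for 24 hr at 37 deg C.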
GLP1R ag: agonists of human GLP-1 receptor. Potency, µM (top dose mostly 45.6 µM), for the others: at the top dose activation, hits mostly activators. HEK293 GLP-1R CRE-luciferase, luminescence, 4-6 h; cells express a hypersensitive GLP-1R form. P43220. actives 0.007% (n = 380,000); also: % of control where 0% means no effect
HEK293 tox: cytotoxicity counter-screen for GLP-1 receptor inverse agonists; Potency, µM (top dose mostly 38.3 µM), without a hit: at the top dose activity change, negative = inhibition, hits mostly inhibitors; AID 624418; HEK293 cAMP-luciferase reporter cells, luminescence, 24 h; actives 0.13% (n = 410,000);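 also: loss of luciferase light is scored as toxicity; % is scaled to controls: 0 for no effect and ±100 for the full control effect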
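Here, cytotoxicity is scored as loss of luminescence. The MLSMR collection was tested on cells seeded in medium containing 10% Nu serum, with a 24 hr compound exposure preceded by 12 hours of culture.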
* = called active by the depositor. Compounds with a hit are over-represented: about 2.8% of the library has one in this group of screens. Calls follow the shape of the dose curve; as a rule, active = well fitted curve in the direction sought with a large enough effect; inconclusive = small, poorly fitted or top-dose-only effect, or another doubt; inactive = no such curve, though single readings can be large; an effect the other way counts as inactive or inconclusive. Potency is read from the fitted curve at half-maximal effect.

Results for Cc1ccc(-n2ncc3c(Nc4ccc(Oc5ccccc5)cc4)ncnc32)c(C)c1 ?
GLP1R inv ag: 10µM*; HEK293 tox: -13.0%

How did Cc1c(C(=O)N(CC(C)C)c2c(N)n(Cc3ccccc3)c(=O)[nH]c2=O)sc2nc3n(c(=O)c12)CCC3 do in these assays?
Mito fusion yeast: -6.3%; BRCA1 expr up: -13.3%; GLP1R inv ag: 4.5%; GLP1R ag: -6.7%; HEK293 tox: -3.7%

What do the screens show for `CCOC(=O)C(CCC#N)(CCC#N)C(=O)OCC`?
Mito fusion yeast: -5.5%; BRCA1 expr up: 17.2%; GLP1R inv ag: 5.8%; GLP1R ag: -3.0%; HEK293 tox: 8.7%

Results for Cc1ccc(S(=O)(=O)n2cnc3cc([N+](=O)[O-])ccc32)cc1C ?
Mito fusion yeast: 1.7%; BRCA1 expr up: -4.4%; GLP1R inv ag: 6.5%; GLP1R ag: 0.1%; HEK293 tox: 0.4%

How did O=c1c2ccccc2c(C=NCCc2ccccc2)c(O)n1Cc1ccccc1 do in these assays?
Mito fusion yeast: 17.0%; BRCA1 expr up: -3.2%; GLP1R inv ag: 5.01µM*; GLP1R ag: -18.6%; HEK293 tox: 11.6%

How did CN1CCN(Cc2c(C#N)c3ccccc3n2C)CC1 do in these assays?
Mito fusion yeast: -5.8%; BRCA1 expr up: -0.9%; GLP1R inv ag: inconclusive; GLP1R ag: -13.1%; HEK293 tox: -20.4%

How did Cc1c(O)ccc(/C=N/Nc2nc(-c3cccnc3)nc3ccccc23)c1O do in these assays?
Mito fusion yeast: -4.5%; BRCA1 expr up: -6.0%; GLP1R inv ag: 10µM*; GLP1R ag: 11.9%; HEK293 tox: inconclusive

Results for O=C(O)C1C2C=CC(C2)C1C(=O)NCc1ccc(Cl)c(Cl)c1 (centres undefined) ?
Mito fusion yeast: 8.0%; BRCA1 expr up: -10.1%; GLP1R inv ag: 11.2µM*; GLP1R ag: 3.0%; HEK293 tox: -14.1%

How did COC(=O)Cn1c(=NC(=O)c2cc(OC)cc(OC)c2)sc2cc(OC)ccc21 do in these assays?
Mito fusion yeast: 5.3%; BRCA1 expr up: -14.1%; GLP1R inv ag: 2.7%; GLP1R ag: 2.3%; HEK293 tox: -10.5%

What do the screens show for `Cc1nn(-c2ccccc2)c(Cl)c1C1C(C#N)=C(N)Oc2n[nH]c(C)c21` (centres undefined)?
Mito fusion yeast: -1.8%; BRCA1 expr up: -17.4%; GLP1R inv ag: -22.0%; GLP1R ag: -7.0%; HEK293 tox: -19.2%

Results for Cc1ccc(C(=O)CSc2nnnn2C(C)C)c(C)c1 ?
Mito fusion yeast: -5.2%; BRCA1 expr up: -40.9%; GLP1R inv ag: 4.47µM*; GLP1R ag: -3.5%; HEK293 tox: -3.8%

How did S=c1[nH]c2cc(-c3ccccc3)ccc2o1 do in these assays?
Mito fusion yeast: 15.8µM*; BRCA1 expr up: 52.3%; GLP1R inv ag: 0.2%; GLP1R ag: 5.7%; HEK293 tox: -18.8%

What do the screens show for `CC1=NN(c2ccccc2)C(=O)/C1=C\C=C1\N(C)c2ccccc2C1(C)C`?
Mito fusion yeast: inconclusive; BRCA1 expr up: -29.3%; GLP1R inv ag: 11.2µM*; GLP1R ag: -1.3%; HEK293 tox: -11.1%

How did Cc1nc(SCc2ccc(Br)cc2)[nH]c(=O)c1C do in these assays?
Mito fusion yeast: 23.5%; BRCA1 expr up: -25.9%; GLP1R inv ag: -6.7%; GLP1R ag: 25.7%; HEK293 tox: 6.4%

What do the screens show for `C/C(=N\Nc1cc(N2CCOCC2)nc(C)n1)c1ccc(F)cc1`?
Mito fusion yeast: -10.2%; BRCA1 expr up: -35.6%; GLP1R inv ag: inconclusive; GLP1R ag: 8.3%; HEK293 tox: -5.2%

Results for Cc1cc(C)n(C(=O)c2ccc([N+](=O)[O-])cc2[N+](=O)[O-])n1 ?
Mito fusion yeast: -4.7%; BRCA1 expr up: -10.7%; GLP1R inv ag: 0.1%; GLP1R ag: -0.2%; HEK293 tox: -4.3%

How did Cc1ccccc1-n1ncc2c(SCC(=O)NCc3cccs3)ncnc21 do in these assays?
Mito fusion yeast: -1.4%; BRCA1 expr up: -52.9%; GLP1R inv ag: 10µM*; GLP1R ag: 0.5%; HEK293 tox: inconclusive

Results for CC(C)Cn1c(N)c(C(=O)COC(=O)c2cccnc2Cl)c(=O)n(C)c1=O ?
Mito fusion yeast: 7.6%; BRCA1 expr up: -0.7%; GLP1R inv ag: -2.3%; GLP1R ag: 17.0%; HEK293 tox: 6.3%
